Records with an inconclusive call do not appear. Entries that show only a call come without a potency. The source made the active and inactive calls. Calls come from the whole dose curve; as a rule, active = well fitted activation curve with a large enough effect in the repeat runs; inconclusive = weak or mixed curves; inactive = no such curve, though single readings can be large or run the other way.

The test has as its target Nuclear receptor subfamily 1 group I member 2 (Homo sapiens) (UniProt O75469). Briefly: CYP3A4 induction through human pregnane X receptor (PXR) by small molecules, qHTS assay (AID 1346984). Note: nearly all actives have a fitted effect of over 40% in size. The settings on record: DPX-2 HepG2 PXR, CYP3A4-luciferin luminescence, 24 h; series mostly up to 46.1 µM. A digest of the protocol: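 Quantitative HTS in DPX-2 cells, i.e. HepG2 transfected with PXR response element and CYP3A4-promoter luciferase. Compounds in DMSO incubated 24hr at 37C; then P450-Glo CYP3A4 substrate, 3uM final, 3hr; One-Glo luminescence.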
As for `C[N+]1(CCCCC[N+]2(C)CCCC2)CCCC1`, the Potency result was “inactive”.
In the case of `CCC1OC(=O)C[C@@H](O)[C@H](C)[C@@H](O[C@@H]2O[C@H](C)C[C@H](N(C)C)[C@H]2O)[C@@H](CC=O)C[C@@H](C)C(=O)/C=C/[C@]2(C)OC2C1C` (stereo partly drawn) it was “inactive”; in that of `CCCCCCCCCCCCCC(=O)OCC(COP(=O)([O-])OCC[N+](C)(C)C)OC(=O)CCCCCCCCCCCCC` (stereo not drawn), “inactive”.
The value for `CC(=NCc1ccccc1)c1ccccc1O` was “inactive”; that for `CCC(=O)OC(OP(=O)(CCCCc1ccccc1)CC(=O)N1C[C@H](C2CCCCC2)C[C@H]1C(=O)O)C(C)C` (stereo partly drawn) was “inactive”; that for `CC12CCC(C[N+](C)(CCC[N+](C)(C)C)C1)C2(C)C` (stereo not drawn) was “inactive”.
In the case of `NC(=O)CC[C@@H]1NC(=O)[C@H](Cc2ccccc2)NC(=O)[C@H](Cc2ccc(O)cc2)NC(=O)[C@@H](N)CSSC[C@@H](C(=O)N2CCC[C@H]2C(=O)N[C@@H](CCCN=C(N)N)C(=O)NCC(N)=O)NC(=O)[C@H](CC(N)=O)NC1=O` it was “inactive”.
Turning to `O=C(O)Cc1nn(Cc2ccc(Br)cc2F)c(=O)c2ccccc12`, the Potency result is “inactive”.
In the case of `NCCO/C=C/[C@H](N)C(=O)O` it was “inactive”.
In the case of `CC/C(=C(/CC)c1ccc(OP(=O)(O)O)cc1)c1ccc(OP(=O)(O)O)cc1` it was “inactive”; in that of `CO/N=C(\C(=O)N[C@@H]1C(=O)N2C(C(=O)O)=C(COC(C)=O)CS[C@H]12)c1csc(N)n1` (stereo in doubt), “inactive”.
The value for `C=CCN1C(=O)C(CC(C)C)NC1=S` (stereo not drawn) was “inactive”.
Take `CN[C@H](CC(C)C)C(=O)N[C@H]1C(=O)N[C@@H](CC(N)=O)C(=O)N[C@H]2C(=O)N[C@H]3C(=O)N[C@H](C(=O)N[C@@H](C(=O)O)c4cc(O)cc(O)c4-c4cc3ccc4O)[C@H](O)c3ccc(c(Cl)c3)Oc3cc2cc(c3O[C@@H]2O[C@H](CO)[C@@H](O)[C@H](O)[C@H]2O[C@H]2C[C@](C)(N)C(O)[C@H](C)O2)Oc2ccc(cc2Cl)[C@H]1O` (stereo partly drawn): the Potency entry is “inactive”.

(Values after PubChem BioAssay (Tox21).)
